# The panel holds about 83,000 compounds, 20% with a hit somewhere; the sample as a whole holds those more often.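 How to read the values: 0–100, growth inhibition (40 = 60% inhibited); 0, no net growth; -100 to 0, cell death (-40 = 40% of starting cells died; -100 = all dead).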 Active and inactive are the calls of the source.
# System: NCI-H23 lung
# Assay: NCI-60 one-dose screen, 48 h (100 = growth as untreated, 0 = no growth, -100 = all killed)
# Conditions: 10 µM
# Method: Growth inhibition of the NCI-H23 human Non-Small Cell Lung tumor cell line is measured as a screen for anti-cancer activity. Cells are grown in 96 well plates and exposed to the test compound for 48 hours. Compounds are tested at a single concentration, which is 10^-5 M for most compounds. The reported endpoint is percent growth (GI% or GIPRCNT), where numbers from 0 - 100% represent growth inhibition, and numbers from -100% - 0 represent cell death. For example, a value of 40 represents 60% growth inhibition. A value of 0 means no net growth occurred over the course of the experiment. A value of -40 indicates 40% of cells at the beginning of the experiment died by the end of the experiment. A value of -100 means all cells are dead at the end of the experiment.
# NCI-60 Human Tumor Cell Lines Screen was performed using the standard one-dose NCI protocol, which is described in more detail at https://dtp.cancer.gov/discovery_development/nci-60/default.htm.
# Compounds with GIPRCNT values below 10 were considered active. Activity score was based on GIPRCNT using the following formula: […]
# Score is 0 for GIPRCNT values of 100 or above, 50 for GIPRCNT values of 0, and 100 for GIPRCNT values of -100.
row,SMILES,growth
1,CN(C1c2ccccc2Oc2ccccc21)S(=O)(=O)c1cc(Cl)ccc1Cl,69.8% (inactive)
2,CCCCCCCCCCCC(c1ccccc1)N(C)C (stereo not given),102% (inactive)
3,COc1ccc(-c2cn[nH]c2-c2cc(OC)c(OC)c(OC)c2)cc1,27.8% (inactive)
4,O=C(O)CNS(=O)(=O)c1ccc(OCCOc2ccc(S(=O)(=O)NCC(=O)O)cc2)cc1,95.9% (inactive)
5,Cc1cc(C)c(C(=O)OC(C)CNC2CCCCC2)c(C)c1 (stereo not given),94.1% (inactive)
6,CN(C)c1ccc2c(c1)OC(N)=C(C#N)C2c1ccc2c(c1)CCO2 (stereo not given),35.5% (inactive)
7,Nc1ccn([C@@H]2O[C@H](COP(=O)(O)O[C@@H]3C[C@H](n4cc(F)c(=O)[nH]c4=O)O[C@@H]3COP(=O)(O)O[C@@H]3C[C@H](n4cc(F)c(=O)[nH]c4=O)O[C@@H]3COP(=O)(O)O[C@@H]3C[C@H](n4cc(F)c(=O)[nH]c4=O)O[C@@H]3COP(=O)(O)O[C@@H]3C[C@H](n4cc(F)c(=O)[nH]c4=O)O[C@@H]3COP(=O)(O)O[C@@H]3C[C@H](n4cc(F)c(=O)[nH]c4=O)O[C@@H]3COP(=O)(O)O[C@@H]3C[C@H](n4cc(F)c(=O)[nH]c4=O)O[C@@H]3COP(=O)(O)O[C@@H]3C[C@H](n4cc(F)c(=O)[nH]c4=O)O[C@@H]3COP(=O)(O)O[C@@H]3C[C@H](n4cc(F)c(=O)[nH]c4=O)O[C@@H]3COP(=O)(O)O[C@@H]3C[C@H](n4cc(F)c(=O)[nH]c4=O)O[C@@H]3COP(=O)(O)O[C@@H]3C[C@H](n4cc(F)c(=O)[nH]c4=O)O[C@@H]3COP(=O)(O)OCCOCCOCCOCCOCCOCCO)[C@H](O)C2O)c(=O)n1 (stereo not given in full),33.2% (inactive)
8,O=C1/C(=C/c2ccc(O)cc2)Cc2ccc(Cl)cc21,69.5% (inactive)
9,CC(C)=C1CCC(C)C/C1=N\N=C(N)N (stereo not given),105% (inactive)
10,FC(F)(F)c1ccc(-c2nc(-c3nc4cc(Cl)c(Cl)cc4[nH]3)c3ccccn23)cc1,75.1% (inactive)
11,COc1ccc(COC(=O)CC(C)C)cc1,93.1% (inactive)
12,O=C(N/N=c1/ccoc2cccnc12)N1CCN(c2ncccn2)CC1,26.4% (inactive)
13,Cc1ccc(S(=O)(=O)Oc2ccccc2-c2ccccc2)cc1,47.2% (inactive)
14,CC(=O)N(O)c1ccc(/C=C/c2ccccc2)cc1,31% (inactive)
15,CC(C)C[C@H](NC(=O)CCn1ccc2ccccc2c1=O)B(O)O,63.4% (inactive)
16,O=[N+]([O-])c1cc2ncccc2c2ncccc12,81.3% (inactive)
17,COc1ccc2oc(=O)cc(C(c3ccc[nH]3)c3ccc[nH]3)c2c1,26% (inactive)
18,CCOC(=O)c1c(C(F)(F)F)n([O-])c2ccc(OC)cc2[n+]1=O,30.3% (inactive)
19,COc1ccccc1Cn1cc2c(c1-c1ccccc1)CCc1cnoc1-2,36.9% (inactive)
20,Nc1c(CNCc2nnn(Cc3ccccc3)c2N)nnn1Cc1ccccc1,103% (inactive)

row,SMILES,growth
1,COc1cc(-c2cc(-c3ccc(C)cc3)nc3nc(N)[nH]c(=O)c23)ccc1Oc1ccnc2cc(Cl)ccc12,107% (inactive)
2,COc1ccc(C2C=C(c3ccc(Cl)c(Cl)c3)N=C3SC(C)=CN32)cc1 (stereo not given),92.2% (inactive)
3,C#CCn1c(-c2cccc(OCCCCl)c2)nc2c1c(=O)n(C)c(=O)n2C,79.5% (inactive)
4,C#CCNCCN1C(=O)c2ccc3c4c(ccc(c24)C1=O)C(=O)N(CCNCC#C)C3=O,23.8% (inactive)
5,CCCCN(CCCC)c1ccc(C(=NC(C)CCCN(CC)CC)c2ccc(N(C)C)cc2)cc1 (stereo not given),-60.3% (active)
6,Nc1ccc2c(c1)Cc1cc(N)c(Cl)cc1-2,103% (inactive)
7,COc1cc(C2C=C(c3ccc(Cl)cc3)N=C3SC(C)=CN32)cc(OC)c1OC (stereo not given),93.8% (inactive)
8,C[C@H](NC(=O)[C@@H]1CSSC[C@@H](NC(=O)Cc2nc3ccccc3cc2O)C(=O)NCC(=O)N1C)c1ccccc1,106% (inactive)
9,O=C(O)CN1C(=O)C=CC1=O,106% (inactive)
10,CC(=O)Oc1c(C)c(C)c2c(c1C)CCC(C)(CC(=O)OCCCCCCCCCCC[P+](c1ccccc1)(c1ccccc1)c1ccccc1)O2 (stereo not given),-52.2% (active)
11,O=C(/C=C/c1nnc2n(Cc3ccccc3)c(=O)c3c4c(sc3n12)CCCC4)c1ccccc1,96.9% (inactive)
12,CCCCc1ccc(NC(=O)N(CCCl)N=O)cc1,109% (inactive)
13,COc1cc(-c2cc(-c3cc(OC)c(OC)c(OC)c3)nc3nc(N)[nH]c(=O)c23)ccc1Oc1ccnc2cc(Cl)ccc12,42.1% (inactive)
14,COc1cc(NS(C)(=O)=O)ccc1Nc1c2ccc(Cl)cc2nc2c(OC)cccc12,-23.6% (active)
15,Cc1cc(OI)c(C(C)C)cc1-c1cc(C(C)C)c(OI)cc1C,94.9% (inactive)
16,COc1cc(C)c2sc3ccccc3c(=O)c2c1NCCN(C)C,76.3% (inactive)
17,Cc1nc2ccc(-n3c(-c4ccc(Cl)cc4)nc4ccccc4c3=O)cc2n1Cc1ccccc1,87.8% (inactive)
18,CCCCn1c(=O)[nH]c2c(c1=O)C(c1ccc(Cl)cc1)c1c([nH]c(=O)n(CCCC)c1=O)N2,90% (inactive)
19,COc1cc(C2C=C(c3ccc(Cl)c(Cl)c3)N=C3SC(C)=CN32)cc(OC)c1OC (stereo not given),79.5% (inactive)
20,Oc1ccc(/C=N\Nc2ccccn2)c(O)c1,1.98% (active)

# From PubChem BioAssay (NCI)
